Among the data in PubChem BioAssay are composite z-score and z-score values, retold here.

Experiment [1] can be described thus: small molecules captured by biotinylated probe aFSTL3 – biochemical, small-molecule microarray, fluorescence 635/667, stem cell growth factor project, primary screen (AID 1064).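 Also: measures binding of the biotinylated anti-FSTL3 antibody to printed compounds.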 As to conditions: higher = more signal.
Experiment [2] is described as follows: binders from COS7 lysate, DM2A8 probe, primary screen, torsin A project, cell lysate, small-molecule microarray, fluorescence 635/667 (AID 1065). As to conditions: higher = more signal, COS7 lysate expressing mutant human TOR1A.
Experiment [3] in a line: small molecules captured by biotinylated probe aFGF2 – biochemical, small-molecule microarray, fluorescence 635/667, stem cell growth factor project, primary screen (AID 1067).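 Also: measures binding of biotinylated aFGF2 protein to printed compounds on slides; z-score merges feature fluorescence and signal-to-noise across triplicate slides.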 As to conditions: higher = more signal.
A short description of experiment [4]: small molecules captured by biotinylated probe aFGF10 – biochemical, small-molecule microarray, fluorescence 635/667, stem cell growth factor project, primary screen (AID 1071).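 Also: score merges 667 nm spot intensity and signal to noise from triplicate slides.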 As to conditions: higher = more signal.
Experiment [5] has as its target Neurogenic locus notch homolog protein 2 (Homo sapiens) (UniProt Q04721). Briefly: small molecules binding Notch2 protein – biochemical, small-molecule microarray, 635 nm fluorescence, stem cell growth factors, primary screen (AID 1073). As to conditions: higher = more signal.
Experiment [6] deals with Pro-neuregulin-1, membrane-bound isoform (Homo sapiens) (UniProt Q02297). Briefly: small molecules binding neuregulin-1 protein – biochemical, small-molecule microarray, fluorescence 635/667, psychiatric disease protein project, primary screen (AID 1075).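 Also: score combines 667 nm spot fluorescence with signal to noise.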 As to conditions: NRG1 binding, 635 nm fluorescence, higher = more signal.
The subject of experiment [7] is Neuregulin-1 EGF-like domain. Briefly: small molecules binding NRG1 EGF domain – biochemical, small-molecule microarray, 635 nm fluorescence, primary screen (AID 1081).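 Also: binding of the protein to compounds printed on small-molecule microarray slides.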 As to conditions: higher = more signal.
The nature of experiment [8]: FRG1 expression reporter modulators in myotubes – cell-based, C2C12 myotubes, firefly/Renilla luciferase, luminescence, FRG1 inhibition for FSHD, primary screen (AID 1084). As to conditions: FRG1 promoter luciferase, higher = more signal, called active from +8 up or from −8 down.
A short description of experiment [9]: small molecules captured by biotinylated probe aFST – biochemical, small-molecule microarray, fluorescence 635/667, stem cell growth factor project, primary screen (AID 1086).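 Also: score merges 667 nm fluorescence with signal-to-noise of each printed compound spot.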 As to conditions: higher = more signal.
Experiment [10] is described as follows: binders of probe aHhip on microarray, primary screen, stem cell growth factor project, biochemical, small-molecule microarray, fluorescence 635/667 (AID 1087).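 Also: score merges spot fluorescence at 667nm with spot signal to noise ratio.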 As to conditions: higher = more signal.
The subject of experiment [11] is PRMT1 (protein arginine N-methyltransferase 1). Briefly: small molecules binding arginine methyltransferase PRMT1 – biochemical, small-molecule microarray, 635 nm fluorescence, primary screen (AID 1088).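 Also: binding of Prmt1 protein to compounds spotted on small-molecule microarray slides.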 As to conditions: higher = more signal.
Experiment [12] is described as follows: growth effects on S. cerevisiae YJM789 – YJM789 clinical isolate, OD600, 24 h, basal, primary screen (AID 1089).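 Also: growth of clinical yeast isolate S. cerevisiae YJM 789 seeded 1000 cells per well; test concentration not given here.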 As to conditions: higher = more signal, called active from +8 up or from −8 down.
Experiment [13] can be described thus: S. pombe growth modifiers, basal conditions – strain 972, OD600, 24 h, no modulator, primary screen (AID 1090).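 Also: basal condition with compound alone and no growth modifier present; test concentration not given here.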 As to conditions: S. pombe 972 growth, higher = more signal, called active from +8 up or from −8 down.
Experiment [14] is described as follows: budding yeast growth modifiers under rapamycin – strain BY4716, OD600, 96 h, primary screen (AID 1091). Also: test concentration not given here. As to conditions: S. cerevisiae BY4716 + rapamycin, higher = more signal, called active from +8 up or from −8 down.
Experiment [15] concerns the target Torsin-1A-interacting protein 2 (Homo sapiens) (UniProt Q8NFQ8). Description: small molecules binding lysate-expressed LULL1 – cell lysate, human LULL1 lysate, 635/667 nm fluorescence, primary screen (AID 1092).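 Also: score merges per-feature 667 nm fluorescence with signal-to-noise.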 As to conditions: small-molecule microarray, hLULL1 lysate binding, 635 nm fluorescence; higher = more signal.
The nature of experiment [16]: optical density change of DRC41 E. coli – strain DRC41, OD650, 24 h, E. coli filamentation project, primary screen (AID 1093).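 Also: MC1000 strain lacking acrAB efflux and sulA so SOS filamentation is blocked; test concentration not given here.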 As to conditions: E. coli DRC41 growth, higher = more signal, called active from +8 up or from −8 down.
Experiment [17] is described as follows: probe aLefty2 binding to arrayed compounds – biochemical, biotinylated probe, 635/667 nm fluorescence, primary screen (AID 1094).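 Also: score merges spot fluorescence near 667 nm with spot signal-to-noise ratio.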 As to conditions: small-molecule microarray, higher = more signal.
Experiment [18] concerns Noggin (protein binding on small-molecule microarray). Briefly: small molecules binding Noggin protein – biochemical, 635/667 nm fluorescence, primary screen (AID 1095).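 Also: score merges 667 nm feature fluorescence with signal to noise over triplicate slides.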 As to conditions: 635 nm fluorescence, higher = more signal.
The target in experiment [19] is Neurogenic locus notch homolog protein 3 (Homo sapiens) (UniProt Q9UM47). Briefly: small molecules binding NOTCH3 protein – biochemical, 635/667 nm fluorescence, primary screen (AID 1096). As to conditions: small-molecule microarray, 635 nm fluorescence, higher = more signal.
The nature of experiment [20]: probe aEGFR binding to arrayed compounds – biochemical, biotinylated probe, 635/667 nm fluorescence, primary screen (AID 1097).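 Also: probe is a biotinylated anti-EGFR antibody binding compounds printed on slides; score combines fluorescence near 667 nm and signal to noise of each spot.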 As to conditions: small-molecule microarray, higher = more signal.

Calls of active or inactive are those of the source.

Neurogenic locus notch homolog protein 3 (Homo sapiens), sequence (Q9UM47 whole entry, looked up): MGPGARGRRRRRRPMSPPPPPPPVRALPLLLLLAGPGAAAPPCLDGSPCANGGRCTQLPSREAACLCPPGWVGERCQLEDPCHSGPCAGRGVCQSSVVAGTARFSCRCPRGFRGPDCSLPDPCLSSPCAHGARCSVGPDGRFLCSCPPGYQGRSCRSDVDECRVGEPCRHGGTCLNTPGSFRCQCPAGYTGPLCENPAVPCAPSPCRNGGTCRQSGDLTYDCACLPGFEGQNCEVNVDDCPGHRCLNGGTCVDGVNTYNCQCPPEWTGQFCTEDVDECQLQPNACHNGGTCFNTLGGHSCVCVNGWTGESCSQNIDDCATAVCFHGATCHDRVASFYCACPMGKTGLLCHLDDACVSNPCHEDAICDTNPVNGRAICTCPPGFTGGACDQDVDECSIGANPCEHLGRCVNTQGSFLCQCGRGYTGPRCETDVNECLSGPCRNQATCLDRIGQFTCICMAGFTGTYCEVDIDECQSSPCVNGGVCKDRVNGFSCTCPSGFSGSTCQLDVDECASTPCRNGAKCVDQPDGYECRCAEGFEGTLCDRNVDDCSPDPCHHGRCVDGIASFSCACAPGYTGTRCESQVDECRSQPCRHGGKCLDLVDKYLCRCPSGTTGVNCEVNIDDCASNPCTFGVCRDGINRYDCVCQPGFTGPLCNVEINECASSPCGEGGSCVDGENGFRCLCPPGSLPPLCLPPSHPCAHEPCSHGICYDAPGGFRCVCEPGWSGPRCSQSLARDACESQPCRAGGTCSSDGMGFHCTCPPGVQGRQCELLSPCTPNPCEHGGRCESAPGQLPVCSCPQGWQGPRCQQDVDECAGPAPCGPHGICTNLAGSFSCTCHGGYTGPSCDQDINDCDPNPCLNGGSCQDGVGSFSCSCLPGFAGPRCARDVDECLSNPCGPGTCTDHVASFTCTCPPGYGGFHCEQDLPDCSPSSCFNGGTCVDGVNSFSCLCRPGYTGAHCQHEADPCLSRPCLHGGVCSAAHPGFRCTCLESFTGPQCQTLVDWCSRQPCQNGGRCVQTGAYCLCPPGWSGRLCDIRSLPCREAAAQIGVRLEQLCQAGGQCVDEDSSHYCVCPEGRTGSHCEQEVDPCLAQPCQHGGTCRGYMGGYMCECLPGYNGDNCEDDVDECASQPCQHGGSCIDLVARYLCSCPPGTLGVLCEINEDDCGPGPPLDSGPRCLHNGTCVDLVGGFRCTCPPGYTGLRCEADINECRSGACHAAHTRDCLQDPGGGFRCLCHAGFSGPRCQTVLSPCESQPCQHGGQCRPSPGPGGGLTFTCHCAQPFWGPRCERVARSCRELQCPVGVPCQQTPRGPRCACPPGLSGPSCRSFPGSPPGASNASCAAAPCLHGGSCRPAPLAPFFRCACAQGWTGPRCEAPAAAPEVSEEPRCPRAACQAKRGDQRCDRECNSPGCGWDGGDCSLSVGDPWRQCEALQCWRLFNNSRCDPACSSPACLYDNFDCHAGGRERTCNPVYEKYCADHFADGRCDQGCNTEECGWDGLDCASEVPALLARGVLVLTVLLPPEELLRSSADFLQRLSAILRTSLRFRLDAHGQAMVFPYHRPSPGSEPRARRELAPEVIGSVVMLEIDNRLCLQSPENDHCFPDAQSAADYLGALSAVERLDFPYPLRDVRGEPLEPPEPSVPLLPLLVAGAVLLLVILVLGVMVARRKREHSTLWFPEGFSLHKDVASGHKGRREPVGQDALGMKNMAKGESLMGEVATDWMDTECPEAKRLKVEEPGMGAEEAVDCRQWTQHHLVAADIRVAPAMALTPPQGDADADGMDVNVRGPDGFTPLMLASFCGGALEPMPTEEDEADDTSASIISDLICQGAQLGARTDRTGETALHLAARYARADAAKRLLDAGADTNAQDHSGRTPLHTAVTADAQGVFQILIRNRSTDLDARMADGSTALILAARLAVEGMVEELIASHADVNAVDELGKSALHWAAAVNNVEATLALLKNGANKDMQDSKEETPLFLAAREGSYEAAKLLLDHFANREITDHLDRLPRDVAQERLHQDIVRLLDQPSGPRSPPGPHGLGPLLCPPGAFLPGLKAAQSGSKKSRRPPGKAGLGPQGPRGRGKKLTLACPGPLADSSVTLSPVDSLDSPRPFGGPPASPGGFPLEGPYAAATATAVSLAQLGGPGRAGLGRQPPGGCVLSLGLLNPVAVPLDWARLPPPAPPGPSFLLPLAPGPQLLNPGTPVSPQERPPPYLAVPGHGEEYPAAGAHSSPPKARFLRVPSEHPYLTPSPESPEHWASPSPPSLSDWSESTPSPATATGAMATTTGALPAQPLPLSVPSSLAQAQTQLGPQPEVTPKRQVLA
Neurogenic locus notch homolog protein 2 (Homo sapiens), sequence (Q04721 whole entry, looked up, canonical isoform): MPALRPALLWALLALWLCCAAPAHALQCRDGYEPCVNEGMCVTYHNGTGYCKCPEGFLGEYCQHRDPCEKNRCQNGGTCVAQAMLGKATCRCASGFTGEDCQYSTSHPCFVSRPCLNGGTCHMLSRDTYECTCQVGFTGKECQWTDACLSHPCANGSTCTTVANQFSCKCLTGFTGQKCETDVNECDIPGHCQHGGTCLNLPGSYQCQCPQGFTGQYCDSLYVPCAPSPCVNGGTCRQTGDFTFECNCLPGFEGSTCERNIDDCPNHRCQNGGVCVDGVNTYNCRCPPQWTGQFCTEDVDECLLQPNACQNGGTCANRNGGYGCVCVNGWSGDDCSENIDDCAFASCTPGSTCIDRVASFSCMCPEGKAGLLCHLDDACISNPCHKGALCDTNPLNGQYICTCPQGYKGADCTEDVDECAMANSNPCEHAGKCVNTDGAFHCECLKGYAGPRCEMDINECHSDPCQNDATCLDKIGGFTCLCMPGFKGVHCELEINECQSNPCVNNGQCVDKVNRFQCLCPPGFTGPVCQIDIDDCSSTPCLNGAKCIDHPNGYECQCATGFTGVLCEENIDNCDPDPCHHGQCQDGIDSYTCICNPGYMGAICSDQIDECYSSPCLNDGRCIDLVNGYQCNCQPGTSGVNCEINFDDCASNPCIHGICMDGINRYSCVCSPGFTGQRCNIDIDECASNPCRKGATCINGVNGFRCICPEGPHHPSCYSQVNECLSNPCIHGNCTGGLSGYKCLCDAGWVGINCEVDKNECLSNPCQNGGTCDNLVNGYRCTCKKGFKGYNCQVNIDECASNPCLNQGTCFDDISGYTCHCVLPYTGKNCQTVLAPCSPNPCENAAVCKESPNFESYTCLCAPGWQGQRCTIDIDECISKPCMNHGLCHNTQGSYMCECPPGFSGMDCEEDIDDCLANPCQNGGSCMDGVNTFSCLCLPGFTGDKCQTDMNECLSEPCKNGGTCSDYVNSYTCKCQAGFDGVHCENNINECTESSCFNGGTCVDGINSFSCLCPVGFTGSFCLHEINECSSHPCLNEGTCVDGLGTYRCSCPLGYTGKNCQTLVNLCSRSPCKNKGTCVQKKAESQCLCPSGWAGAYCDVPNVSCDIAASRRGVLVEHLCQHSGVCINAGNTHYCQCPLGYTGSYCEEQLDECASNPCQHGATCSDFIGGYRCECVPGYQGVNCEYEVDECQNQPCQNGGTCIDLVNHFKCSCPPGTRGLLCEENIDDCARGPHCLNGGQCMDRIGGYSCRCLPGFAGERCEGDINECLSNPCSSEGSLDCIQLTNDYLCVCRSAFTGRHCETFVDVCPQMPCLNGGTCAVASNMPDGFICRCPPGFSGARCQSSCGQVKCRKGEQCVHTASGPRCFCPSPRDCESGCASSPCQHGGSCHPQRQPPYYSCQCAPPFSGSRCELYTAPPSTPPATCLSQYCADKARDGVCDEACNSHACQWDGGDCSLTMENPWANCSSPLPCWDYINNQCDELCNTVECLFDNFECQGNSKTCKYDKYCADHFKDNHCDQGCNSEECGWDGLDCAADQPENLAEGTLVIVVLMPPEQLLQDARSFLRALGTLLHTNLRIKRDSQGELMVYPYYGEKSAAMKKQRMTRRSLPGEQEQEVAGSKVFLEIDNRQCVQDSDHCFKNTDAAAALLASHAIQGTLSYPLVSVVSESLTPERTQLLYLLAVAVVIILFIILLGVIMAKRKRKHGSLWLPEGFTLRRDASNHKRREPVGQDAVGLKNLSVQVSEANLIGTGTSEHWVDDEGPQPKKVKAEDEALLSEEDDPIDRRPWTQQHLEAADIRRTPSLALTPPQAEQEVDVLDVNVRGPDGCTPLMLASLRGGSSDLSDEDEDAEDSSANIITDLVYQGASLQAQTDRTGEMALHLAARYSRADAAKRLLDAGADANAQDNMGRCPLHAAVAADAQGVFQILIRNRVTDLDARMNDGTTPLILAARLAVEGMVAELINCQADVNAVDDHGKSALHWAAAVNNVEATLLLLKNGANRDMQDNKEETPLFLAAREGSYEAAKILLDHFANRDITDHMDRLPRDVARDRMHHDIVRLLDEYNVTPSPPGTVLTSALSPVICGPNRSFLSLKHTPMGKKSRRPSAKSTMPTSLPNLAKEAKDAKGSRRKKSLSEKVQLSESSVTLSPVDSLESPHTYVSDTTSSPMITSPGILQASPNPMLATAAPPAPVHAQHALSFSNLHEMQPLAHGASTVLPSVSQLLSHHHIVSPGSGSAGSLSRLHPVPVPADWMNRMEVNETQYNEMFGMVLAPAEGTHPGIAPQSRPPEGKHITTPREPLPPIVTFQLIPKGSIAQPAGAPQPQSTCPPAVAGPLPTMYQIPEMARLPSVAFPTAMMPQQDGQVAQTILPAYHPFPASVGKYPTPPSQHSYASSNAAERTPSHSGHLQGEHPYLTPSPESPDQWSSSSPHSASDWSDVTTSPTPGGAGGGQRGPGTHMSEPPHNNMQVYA

With `NC(=O)NCC#Cc1ccc2c(c1)[C@]1(C(=O)N2)[C@H](C(=O)O)[C@H]2C(=O)O[C@H](c3ccccc3)[C@H](c3ccccc3)N2[C@@H]1c1ccccc1OCCO`, the composite z-score in experiment [1] is 0.991; in experiment [2], 0.396; in experiment [3], -0.0749; in experiment [4] it was 0.776; in experiment [5], 0.231; in experiment [6], 1.99. The composite z-score was determined as 1.01 in [7]; 0.734 in experiment [9]; 0.291 in [10]; 1.43 in experiment [11]; 1.43 in [15]; 0.857 in [17]. In addition, the composite z-score in experiment [18] was determined as 1.01; in experiment [19], 1.11; in experiment [20], 0.0223. Besides, the z-score in experiment [8] is -0.765 (inactive); in experiment [12], -1.39 (inactive); in [13], -1.19 (inactive); in experiment [14], -0.675 (inactive); in experiment [16], 3.22 (inactive).

For the molecule `C[C@]12C(=O)N(CCCCCCO)[C@@H]3C(=O)N(c4ccc(Cl)cc4)CC=CC31O[C@@H]1/C=C\CCCOC(=O)C12` (stereo not given in full), the composite z-score in experiment [1] was 0.299; in experiment [2], -0.268; in [3], -0.121; in [4], -0.387; in experiment [5], -1.02; in experiment [6], 0.0955. For the same molecule, the composite z-score in experiment [7] was 1.2; in experiment [9], -0.21; in experiment [10] it was -0.132; in experiment [11] it was 0.807; in experiment [15], 3.27; in experiment [17] it was -0.0665. Moreover, the composite z-score in [18] was -0.463; in experiment [19] it was -0.353; in experiment [20] it was -0.194. Further, the z-score was -0.621 (inactive) in [8]; -2.23 (inactive) in experiment [12]; -1.63 (inactive) in experiment [13]; -0.695 (inactive) in experiment [14]; 1.19 (inactive) in experiment [16].

Regarding `O=C1O[C@@H](c2ccccc2)[C@@H](c2ccccc2)N2[C@@H](c3ccccc3OCCO)[C@]3(C(=O)Nc4ccc(C#CCCO)cc43)[C@@H](C(=O)Nc3nc4ccccc4s3)[C@H]12`, the composite z-score in experiment [1] is -0.0348; in experiment [2], 0.74; in [3] it was -0.0165; in [4], 1.07; in experiment [5] it was 1.36; in experiment [6] it was 1.5. For the same molecule, the composite z-score in [7] came out at 1.3; in experiment [9], 0.73; in experiment [10], 0.28; in experiment [11], 1.55; in [15], 2.64; in experiment [17], 0.259. Further, the composite z-score in experiment [18] stood at 0.448; in [19], 1.05; in experiment [20] it was 0.131. Besides, the z-score is -2.4 (inactive) in experiment [8]; 1.49 (inactive) in experiment [12]; -0.487 (inactive) in [13]; 3.2 (inactive) in experiment [14]; 1.59 (inactive) in [16].

With `COC(=O)[C@@]1(Cc2ccccc2)[C@H]2c3cc(C(=O)N4CCCC4)n(C[C@H](O)CO)c3C[C@H]2CN1C(=O)c1ccccc1`, the composite z-score in experiment [1] was 0.52; in experiment [2], -0.0861; in experiment [3], -0.16; in [4], 0.0518; in [5], 1.58; in [6], 1.99. The composite z-score in [7] was 1.3; in experiment [9] it was 0.348; in [10] it was 0.0053; in experiment [11] it was -0.956; in experiment [15], 3.45; in [17], 0.127. In addition, the composite z-score worked out at 0.334 in [18], 0.873 in experiment [19] and 0.08 in experiment [20]. Further, the z-score is 0.593 (inactive) in [8]; 0.43 (inactive) in experiment [12]; 1.74 (inactive) in experiment [13]; -0.167 (inactive) in experiment [14]; -0.436 (inactive) in experiment [16].

As to `O=C1O[C@@H](c2ccccc2)[C@@H](c2ccccc2)N2[C@@H](c3ccc(O)cc3)[C@]3(C(=O)Nc4ccc(C#CC5=CCCCC5)cc43)[C@@H](C(=O)N3CCN(c4ncccn4)CC3)[C@H]12`, the composite z-score was -0.397 in experiment [1]; 0.892 in [2]; -0.0287 in experiment [3]; 0.323 in experiment [4]; 0.846 in [5]; 0.901 in [6]. Besides, the composite z-score in experiment [7] is 1.2; in experiment [9] it was 0.207; in [10] it was 0.0116; in [11] it was 1.55; in experiment [15] it was 3.12; in experiment [17], 0.517. Further, the composite z-score in [18] was 1.86; in [19], 1.15; in [20], -0.115. Moreover, the z-score is 0.795 (inactive) in [8]; 0.922 (inactive) in experiment [12]; 0.487 (inactive) in experiment [13]; 0.566 (inactive) in experiment [14]; 1.62 (inactive) in experiment [16].
